Test results from PubChem BioAssay (EPA / NIEHS).
Activity calls are given as the source filed them. Rule for the calls: active = hit-call score of the fitted dose curve at least 0.9, where 1 is the maximum; inactive = score below 0.9.

experiment: CCTE_Simmons_MITO_basal_resp_rate: CCTE's HepG2 Seahorse XF Respirometric Screening Assay at Basal Respiratory State, Simmons Lab (AID 2284001); conditions: actives raise or lower the signal
Method: CCTE_Simmons_MITO is cell-based, respirometric assay using HepG2 cells and a Seahorse XF Analyzer to measure oxygen consumption rates over four temporal phases spanning a total of 72 minutes: pre-injection (pre-treatment), basal (following test compound injection), maximal (following FCCP uncoupler injection), and inhibited (following rotenone/antimycin A injection)CCTE_Simmons_MITO_basal_resp_rate is one of 4 assay components calculated from the CCTE_Simmons_MITO assay. It is designed to make measurements of basal respiration using a form of respirometric reporter, as detected with […] signals by Seahorse XF96 technology. Data from the assay component CCTE_Simmons_MITO_basal_resp_rate was analyzed at the endpoint, CCTE_Simmons_MITO_basal_resp_rate_OCR, with bidirectional fitting relative to DMSO as the negative control and baseline of activity. Using a type of respirometric reporter, measures of basal respiration for gain or loss-of-signal activity can be used to understand cellular oxygen consumption as it relates to cellular respiration. To generalize the intended target to other relatable targets, this assay endpoint is annotated to the mitochondria intended target family, where the subfamily is respiration.
Test chemicals were administered as a titrated series of 7 concentrations from 125 nM up to 100 uM [final] prior to kinetic endpoint detection at 6 minute intervals [3 min mix followed by 3 minutes measure] for 72 minutes. Three biological replicates of technical singles were run for every chemical concentration tested. Dimethylsulfoxide [DMSO] was used as the vehicle control. The electron transport chain inhibitor fenpyroximate was used as the positive control for decreased basal respiration and was administered as a titrated series of 6 concentrations from 250 nM up to 2.75 uM [final] with technical triplicates for the top concentration only. The uncoupler 2,4-dintirophenol was used as the positive control for increased basal respiration and was administered as a titrated series of 6 concentrations from 938 nM up to 40 uM [final] with technical triplicates for the top concentration only. A Seahorse XF Analzyer is required to measure the response.

| SMILES | AC50 | outcome |
| --- | --- | --- |
| [Cl-].[Cl-].[Hg+2] | 36.7 µM (active) | – |
| CC(C)(C)C(O)(CCc1ccc(Cl)cc1)Cn1cncn1 (configuration not stated) | 39.6 µM (active) | – |
| CC(C)COC(=O)c1ccccc1C(=O)OCC(C)C | 56.3 µM (active) | – |
| C[C@]12C=CC3=C4CCC(=O)C=C4CC[C@H]3[C@@H]1CC[C@@H]2O | – | inactive |
| CCC(C)c1ccc(O)cc1 (configuration not stated) | 44.3 µM (active) | – |
| CCOC(=O)[C@]1(c2ccccc2)Oc2ccccc2[C@@H]1N | 43.2 µM (active) | – |
| COc1cc(C=O)cc2c1[C@H](COC(N)=O)[C@]1(OC(C)=O)ON2C[C@H]2[C@@H]1N2C(C)=O | – | inactive |
| CC(C)N(Cc1ccccc1)C(=O)C(C)(C)C | 35.6 µM (active) | – |
| Nc1ccc(N=Nc2ccccc2)cc1 | – | inactive |
| CCCCCCCCn1sccc1=O | – | inactive |
| Cc1cc(N=Nc2ccccc2C)ccc1N | 25 µM (active) | – |
| CCC[CH2][Sn]([Cl])([CH2]CCC)[CH2]CCC | 4.86 µM (active) | – |
